Test results as given in PubChem BioAssay (NCATS).
Values joined by “and” are separate entries in the source; they are usually repeats but may differ in a detail not shown here. Equal entries are not always repeated. Results filed as inconclusive are left out. Active and inactive are the calls of the source. Unless noted, the call rests on the fitted dose curve; in most records, active means well fitted curve in the direction sought with a large enough effect; inconclusive means small, poorly fitted or top-dose-only effect, or another doubt; inactive means no such curve, though single readings can be large; an effect the other way counts as inactive or inconclusive.

Columns and labels:
[1] = biological target: D(1A) dopamine receptor (Homo sapiens) (UniProt P21728); experiment: HTS Assay for Allosteric Agonists of the Human D1 Dopamine Receptor: Primary Screen for Potentiators (AID 488982); further: potency means the concentration at half of the fitted maximal effect
Sequence of D(1A) dopamine receptor (Homo sapiens) (P21728 whole entry, looked up): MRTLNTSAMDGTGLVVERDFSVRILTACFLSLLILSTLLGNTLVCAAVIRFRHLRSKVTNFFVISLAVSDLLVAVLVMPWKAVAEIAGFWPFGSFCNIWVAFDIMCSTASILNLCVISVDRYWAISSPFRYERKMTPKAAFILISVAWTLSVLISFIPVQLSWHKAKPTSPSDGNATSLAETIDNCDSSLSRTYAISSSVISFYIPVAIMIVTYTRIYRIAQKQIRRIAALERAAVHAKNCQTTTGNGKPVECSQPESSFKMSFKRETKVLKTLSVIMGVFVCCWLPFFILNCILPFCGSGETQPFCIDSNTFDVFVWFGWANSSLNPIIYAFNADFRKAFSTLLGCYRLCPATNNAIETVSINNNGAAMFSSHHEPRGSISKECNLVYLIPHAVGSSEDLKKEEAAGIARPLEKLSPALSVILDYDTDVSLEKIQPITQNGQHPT
Method in brief: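 Tetracycline-induced HEK293 Trex D1 cells with forced coupling to calcium, loaded with no-wash calcium dye; kinetic fluorescence read 180 s after compound addition for agonism, then a further 180 s after an EC20 dopamine challenge for potentiation.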

[2] = biological target: ATP-dependent 6-phosphofructokinase (Trypanosoma brucei brucei) (UniProt O15648); experiment: qHTS Assay to Find Inhibitors of T. brucei phosphofructokinase: hit validation (AID 492961);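 further: luminescence reports ADP formed as PFK phosphorylates fructose-6-phosphate with ATP; series mostly up to about 51 µM; on the % scale 0 is the no-effect control and ±100 the full control effect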
Sequence of ATP-dependent 6-phosphofructokinase (Trypanosoma brucei brucei) (O15648 whole entry, looked up): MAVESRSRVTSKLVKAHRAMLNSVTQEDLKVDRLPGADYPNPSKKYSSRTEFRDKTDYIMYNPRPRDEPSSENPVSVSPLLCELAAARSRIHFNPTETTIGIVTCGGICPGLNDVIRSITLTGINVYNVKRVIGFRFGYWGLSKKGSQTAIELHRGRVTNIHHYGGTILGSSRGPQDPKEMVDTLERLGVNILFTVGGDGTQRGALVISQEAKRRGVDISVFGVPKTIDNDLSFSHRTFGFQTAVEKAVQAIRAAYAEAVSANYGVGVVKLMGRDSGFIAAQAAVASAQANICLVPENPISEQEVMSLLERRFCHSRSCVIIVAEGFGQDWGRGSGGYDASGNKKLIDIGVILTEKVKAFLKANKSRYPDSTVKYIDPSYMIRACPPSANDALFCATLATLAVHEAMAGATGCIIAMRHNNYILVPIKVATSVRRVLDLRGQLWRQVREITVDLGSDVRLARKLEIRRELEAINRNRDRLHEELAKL
Method in brief: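 Compounds titrated; %activity normalized to 0x and 1x enzyme controls, curve-fitted. Readout: ADP-Glo luminescence after 45 min room-temperature reaction of 1.25 nM PFK, 0.1 mM ATP, 0.5 mM F6P, pH 8.0.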

[3] = Validation screen for small molecules that induce genotoxicity in human embryonic kidney (HEK293T) cells expressing luciferase-tagged ELG1 (AID 493106); further: potency means the concentration at half of the fitted maximal effect
Method in brief: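 ELG1-luciferase reporter readout (ONE-Glo, 30 min, room temperature) after 16 hr compound treatment at 37 °C of HEK293T cells at 2,000 per well. Rising luminescence flags genotoxic stress.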

[4] = biological target: ATPase family AAA domain-containing protein 5 (Homo sapiens) (UniProt Q96QE3); experiment: Validation screen for small molecules that inhibit ELG1-dependent DNA repair in human embryonic kidney (HEK293T) cells expressing luciferase-tagged ELG1 (AID 493107); further: nearly all actives have a fitted effect of over 70% in size; further: potency means the concentration at half of the fitted maximal effect
Sequence of ATPase family AAA domain-containing protein 5 (Homo sapiens) (Q96QE3 whole entry, looked up, the tested form may be a part): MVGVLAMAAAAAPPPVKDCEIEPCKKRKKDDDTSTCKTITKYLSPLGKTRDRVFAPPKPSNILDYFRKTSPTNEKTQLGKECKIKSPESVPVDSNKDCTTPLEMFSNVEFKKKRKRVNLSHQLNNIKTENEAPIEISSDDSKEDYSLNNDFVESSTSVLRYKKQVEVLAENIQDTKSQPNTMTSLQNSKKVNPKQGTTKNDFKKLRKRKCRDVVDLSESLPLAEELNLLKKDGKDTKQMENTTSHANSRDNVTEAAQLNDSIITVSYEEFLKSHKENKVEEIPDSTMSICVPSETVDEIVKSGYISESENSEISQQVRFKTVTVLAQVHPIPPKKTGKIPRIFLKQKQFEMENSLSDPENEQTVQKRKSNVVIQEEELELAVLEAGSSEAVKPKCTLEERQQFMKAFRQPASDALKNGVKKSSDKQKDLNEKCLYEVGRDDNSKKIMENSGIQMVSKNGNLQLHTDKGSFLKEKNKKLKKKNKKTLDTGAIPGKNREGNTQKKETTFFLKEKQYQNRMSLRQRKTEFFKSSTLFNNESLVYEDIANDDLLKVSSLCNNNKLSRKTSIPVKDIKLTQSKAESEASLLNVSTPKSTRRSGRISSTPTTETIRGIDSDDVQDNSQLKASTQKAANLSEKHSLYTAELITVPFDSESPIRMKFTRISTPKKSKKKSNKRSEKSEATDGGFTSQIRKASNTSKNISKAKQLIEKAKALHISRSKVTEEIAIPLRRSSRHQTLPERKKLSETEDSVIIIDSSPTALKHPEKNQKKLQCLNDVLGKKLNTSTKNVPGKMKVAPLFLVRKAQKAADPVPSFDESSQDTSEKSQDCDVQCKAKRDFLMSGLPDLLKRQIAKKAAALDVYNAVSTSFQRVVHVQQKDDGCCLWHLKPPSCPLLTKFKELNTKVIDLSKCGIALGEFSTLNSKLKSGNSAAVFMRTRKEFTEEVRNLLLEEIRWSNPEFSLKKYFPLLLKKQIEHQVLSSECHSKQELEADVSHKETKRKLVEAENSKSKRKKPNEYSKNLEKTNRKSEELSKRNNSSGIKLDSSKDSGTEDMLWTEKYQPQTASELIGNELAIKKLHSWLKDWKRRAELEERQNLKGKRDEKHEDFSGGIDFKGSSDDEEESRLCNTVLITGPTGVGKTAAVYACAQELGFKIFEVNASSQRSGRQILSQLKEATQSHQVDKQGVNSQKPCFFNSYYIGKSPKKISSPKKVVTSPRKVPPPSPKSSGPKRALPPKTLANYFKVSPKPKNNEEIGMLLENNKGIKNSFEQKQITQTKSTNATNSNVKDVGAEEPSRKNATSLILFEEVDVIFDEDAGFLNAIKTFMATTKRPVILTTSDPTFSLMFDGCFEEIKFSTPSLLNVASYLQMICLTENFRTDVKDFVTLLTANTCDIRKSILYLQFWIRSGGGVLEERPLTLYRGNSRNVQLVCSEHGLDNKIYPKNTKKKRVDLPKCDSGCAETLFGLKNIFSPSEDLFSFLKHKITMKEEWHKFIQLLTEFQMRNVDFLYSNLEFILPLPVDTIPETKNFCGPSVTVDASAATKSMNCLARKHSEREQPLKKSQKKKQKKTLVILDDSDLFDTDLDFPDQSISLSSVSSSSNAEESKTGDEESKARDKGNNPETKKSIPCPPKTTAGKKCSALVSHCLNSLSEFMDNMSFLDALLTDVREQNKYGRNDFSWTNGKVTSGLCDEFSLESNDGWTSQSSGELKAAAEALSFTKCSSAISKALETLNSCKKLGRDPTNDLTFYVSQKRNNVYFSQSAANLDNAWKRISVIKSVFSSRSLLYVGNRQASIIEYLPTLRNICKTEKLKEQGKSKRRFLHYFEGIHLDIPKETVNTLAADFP
Method in brief: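 Luciferase read-out, ONE-Glo, 30 min at room temperature, follows 16 h co-exposure at 37 C of compound and the DNA-damaging agent 5-fluorouridine. Cells: HEK293T with ELG1-luciferase fusion, 2,000 per well, DMSO as vehicle.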

[5] = biological target: Thyrotropin-releasing hormone receptor (Homo sapiens) (UniProt P34981); experiment: qHTS for Small Molecule Agonists and Allosteric Enhancers of Human TRH Receptor: Validation Screen for Agonists (AID 493127;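 active means calcium activation more than 3 SD above the typical response in the agonist read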;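 further: intracellular calcium rise by fluo-8 fluorescence before TRH EC20 addition; 0% is about no effect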); details: TRH receptor agonist cell assay; at 2 µM; stronger effect = higher value
Sequence of Thyrotropin-releasing hormone receptor (Homo sapiens) (P34981 whole entry, looked up): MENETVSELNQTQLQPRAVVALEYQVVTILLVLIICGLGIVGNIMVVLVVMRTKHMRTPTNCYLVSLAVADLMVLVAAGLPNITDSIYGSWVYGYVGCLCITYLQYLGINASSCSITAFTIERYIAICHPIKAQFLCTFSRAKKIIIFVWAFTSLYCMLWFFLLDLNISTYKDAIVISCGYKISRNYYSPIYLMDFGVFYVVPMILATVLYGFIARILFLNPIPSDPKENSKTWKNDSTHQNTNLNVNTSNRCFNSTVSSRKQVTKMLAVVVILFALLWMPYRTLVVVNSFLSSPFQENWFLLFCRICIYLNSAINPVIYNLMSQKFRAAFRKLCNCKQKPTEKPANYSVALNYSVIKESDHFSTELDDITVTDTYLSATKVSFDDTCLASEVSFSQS
Method in brief: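 Compound-evoked intracellular calcium release in fluo-8-loaded TRHR cells, read kinetically on FDSS (Ex 480/Em 530, 1 s/cycle) after 23 nL pintool transfer. Agonist phase preceded 10 nM TRH EC20 addition.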

[6] = Nrf2 qHTS screen for inhibitors: Validation (AID 493153; active means well fitted inhibition curve with a large enough effect in the main read-out, with a control signal flat, not every such curve was filed as active); details: Potency: luciferase luminescence; viability change: measured here: cytotoxicity max response
Method in brief: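 Concentration-response on A549 ARE_Fluc reporter cells exposed 18-24 h at 37 C, 5% CO2. Cytotoxicity read first by CellTiter-Fluor fluorescence (Ex 405/Em 525), then Nrf2 inhibition by BugLite luminescence after 15 min.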

[7] = qHTS for Inhibitors of Cell Surface uPA Generation: Validation Assay (AID 493164);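 further: RAW 264.7 macrophage cells exposed to compound for 18 h; 0% is about no effect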
Method in brief: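 ATP-Lite luminescence read-out: ATP remains high when uPA activity-dependent LF translocation into the cytoplasm is blocked. RAW 264.7 cells, 18 h compound exposure at 37 C; 7-point titration, 2.45 nM to 38.3 uM final.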

[8] = biological target: Galactokinase (Homo sapiens) (UniProt P51570); experiment: qHTS Validation Assay for Inhibitors of Human Galactokinase (GALK) (AID 493189); further: 0% is about no effect
Sequence of Galactokinase (Homo sapiens) (P51570 whole entry, looked up): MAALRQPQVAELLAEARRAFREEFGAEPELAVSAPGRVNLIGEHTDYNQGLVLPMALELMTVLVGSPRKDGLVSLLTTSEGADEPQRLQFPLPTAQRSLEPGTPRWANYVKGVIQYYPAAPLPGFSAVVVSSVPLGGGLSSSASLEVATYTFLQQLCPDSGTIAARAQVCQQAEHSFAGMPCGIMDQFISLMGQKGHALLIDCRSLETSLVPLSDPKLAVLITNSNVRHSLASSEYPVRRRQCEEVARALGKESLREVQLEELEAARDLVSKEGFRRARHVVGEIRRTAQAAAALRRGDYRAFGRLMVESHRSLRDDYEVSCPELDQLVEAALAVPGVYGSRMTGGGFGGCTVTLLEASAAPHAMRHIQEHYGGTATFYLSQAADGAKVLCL
Method in brief: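 GALK (5 nM) with 35 uM ATP and 100 uM galactose in HEPES pH8.0, MgCl2, NaCl, DTT, BSA; 1 h at room temperature. Residual ATP read by Kinase-Glo Plus luminescence after 10 min.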

[9] = biological target: phosphoglycerate mutase (Leishmania major) (UniProt Q4Q090); experiment: qHTS Validation Assay to Find Inhibitors of Phosphoglycerate Mutase (AID 504548); further: series mostly up to about 58 µM; on the % scale 0 is the no-effect control and ±100 the full control effect
Method in brief: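 Luminescent end-point read-out via Kinase-GloPlus after a 10-minute development. Reaction: 1.25nM Leishmania major PGAM with substrate and compound, 45 minutes at room temperature in TEA buffer (pH 7.6) with MgCl2 and Tween-20.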

[10] = biological target: Ubiquitin carboxyl-terminal hydrolase 1 (Homo sapiens) (UniProt O94782); experiment: Inhibitors of USP1/UAF1: Pilot qHTS (AID 504865); further: nearly all actives have a fitted effect of over 35% in size; further: potency means the concentration at half of the fitted maximal effect
Sequence of Ubiquitin carboxyl-terminal hydrolase 1 (Homo sapiens) (O94782 whole entry, looked up): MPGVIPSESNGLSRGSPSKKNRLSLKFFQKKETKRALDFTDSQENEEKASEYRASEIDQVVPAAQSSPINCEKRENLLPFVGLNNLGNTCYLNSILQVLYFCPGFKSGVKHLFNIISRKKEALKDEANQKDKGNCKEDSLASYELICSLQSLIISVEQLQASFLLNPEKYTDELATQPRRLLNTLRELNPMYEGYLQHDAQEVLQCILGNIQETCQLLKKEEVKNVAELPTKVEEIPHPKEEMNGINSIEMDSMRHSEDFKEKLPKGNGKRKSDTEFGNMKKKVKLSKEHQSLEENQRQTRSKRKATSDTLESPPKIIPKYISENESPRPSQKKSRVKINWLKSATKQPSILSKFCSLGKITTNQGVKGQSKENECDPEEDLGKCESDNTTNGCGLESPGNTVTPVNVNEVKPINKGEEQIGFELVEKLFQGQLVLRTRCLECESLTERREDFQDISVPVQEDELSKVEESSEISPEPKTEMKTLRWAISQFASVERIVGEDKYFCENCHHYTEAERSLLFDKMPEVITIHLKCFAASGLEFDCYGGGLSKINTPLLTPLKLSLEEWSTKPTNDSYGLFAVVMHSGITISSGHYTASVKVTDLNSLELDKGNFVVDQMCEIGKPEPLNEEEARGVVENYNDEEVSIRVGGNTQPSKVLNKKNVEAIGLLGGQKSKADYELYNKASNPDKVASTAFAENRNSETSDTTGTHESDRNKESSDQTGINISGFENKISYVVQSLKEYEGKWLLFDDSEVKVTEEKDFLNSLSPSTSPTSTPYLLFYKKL
Method in brief: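 USP1/UAF1 complex (1nM) preincubated with compound 15 min at room temperature, then Ub-Rho substrate (150nM final) added. Fluorescence read kinetically at 480/540 nm, 6 reads every 60 seconds. Buffer: 50mM HEPES pH 7.8, 0.5mM EDTA, 0.1 mg/ml BSA, 1mM TCEP, 0.01% Tween-20.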

[11] = Validation screen for small molecules that induce DNA re-replication in SW480 colon adenocarcinoma cells (AID 504364); further: 0% is about no effect
Method in brief: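 Image-based DNA content read-out: Hoechst stain 40 min, total nuclear fluorescence intensity (ex 405 nm, em 500-530 nm) after 48 h compound exposure of 250 SW480 cells/well at 37 C, 5% CO2, versus DMSO vehicle.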

[12] = biological target: Peptidyl-prolyl cis-trans isomerase NIMA-interacting 1 (Homo sapiens) (UniProt Q13526); experiment: qHTS Validation Assay to Find Inhibitors of Pin1 (AID 504536; active means well fitted inhibition curve with a large enough effect in the polarisation, with a control signal flat, not every such curve was filed as active; the % refers to the polarisation;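 further: 0% = full Pin1 enzyme wells and -100% = no-enzyme wells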)
Sequence of Peptidyl-prolyl cis-trans isomerase NIMA-interacting 1 (Homo sapiens) (Q13526 whole entry, looked up): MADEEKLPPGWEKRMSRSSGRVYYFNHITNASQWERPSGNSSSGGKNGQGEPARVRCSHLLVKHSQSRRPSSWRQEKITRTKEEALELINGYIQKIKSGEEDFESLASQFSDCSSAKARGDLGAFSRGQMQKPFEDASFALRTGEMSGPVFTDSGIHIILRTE
Method in brief: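 Fluorescence polarization competition: compounds (titration) displace HiFluor-488-labeled Pin1-1b peptide from Pin1 (0.3 uM final) in pH 7.5 HEPES buffer with DTT, 10 min at room temperature; %Activity normalized to no-enzyme wells, curves fitted.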

[13] = biological target: Phosphoglycerate kinase, glycosomal (Trypanosoma brucei brucei) (UniProt P07378); experiment: qHTS Validation Assay to Find Inhibitors of Phosphoglycerate Kinase (AID 504547);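 further: control wells lack PGK and mark full inhibition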
Sequence of Phosphoglycerate kinase, glycosomal (Trypanosoma brucei brucei) (P07378 whole entry, looked up): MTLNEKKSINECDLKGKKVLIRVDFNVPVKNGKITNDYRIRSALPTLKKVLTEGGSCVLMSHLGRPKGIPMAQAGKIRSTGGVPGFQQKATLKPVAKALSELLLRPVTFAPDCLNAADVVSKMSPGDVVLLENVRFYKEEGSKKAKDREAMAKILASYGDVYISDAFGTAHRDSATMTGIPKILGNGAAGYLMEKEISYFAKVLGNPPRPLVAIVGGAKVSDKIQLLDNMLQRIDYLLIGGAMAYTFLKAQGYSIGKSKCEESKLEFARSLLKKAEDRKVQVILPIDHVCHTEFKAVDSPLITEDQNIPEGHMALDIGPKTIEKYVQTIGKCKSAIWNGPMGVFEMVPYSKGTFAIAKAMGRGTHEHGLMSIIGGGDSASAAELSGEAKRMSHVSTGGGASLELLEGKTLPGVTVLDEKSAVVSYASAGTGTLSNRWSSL
Method in brief: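 Compounds are pinned into the substrate/PGK mixture, and GAPDH (100nM final) is added to start the reaction by producing 1,3-BPG. After 60 minutes at room temperature, Kinase-Glo Plus is added and luminescence is measured 10 minutes later.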

[14] = qHTS for Inhibitors of ATXN expression: Validation (AID 588378); further: nearly all actives have a fitted effect of over 75% in size; further: potency means the concentration at half of the fitted maximal effect
Method in brief: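 Luminescence from an ATXN2-FFLuc reporter in HEK293 cells served as read-out after 24 h compound treatment at 37 degrees C; CellTiter-Fluor fluorescence was recorded first to assess viability.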

[15] = qHTS for Inhibitors of ATXN expression: Validation of Cytotoxic Assay (AID 588349); further: on the % scale 0 is the no-effect control and ±100 the full control effect
Method in brief: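 Cytotoxicity counter-screen: ATP-based luminescent viability (CellTiter Glo) after 72 hr exposure of HEK293 cells to a compound titration at 37 degrees C.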

[16] = biological target: D(1A) dopamine receptor (Homo sapiens) (UniProt P21728); experiment: HTS Assay for Allosteric Agonists of the Human D1 Dopamine Receptor: Primary Screen for Antagonists (AID 488983);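 further: calcium flux response to an EC80 dopamine challenge measured with no-wash dye; potency means the concentration at half of the fitted maximal effect; nearly all actives have a fitted effect of over 65% in size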
Method in brief: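 Calcium-flux read-out in inducible HEK293 T-REx cells expressing D1, dye-loaded 30–90 min at room temperature. Kinetic reads: 180 s after compound (agonist phase), then 180 s after an EC80 dopamine challenge.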

CC(=O)[C@]1(O)Cc2c(O)c3c(c(O)c2[C@@H](O[C@H]2C[C@H](N)[C@H](O)[C@H](C)O2)C1)C(=O)c1ccccc1C3=O
inactive: outcome [2] | activation [5] 17.9% | Potency [6] | outcome [7] | outcome [8] | outcome [9]
active: Potency [1] 2.91 µM | Potency [3] 580 nM | Potency [4] 5.8 µM | Potency [10] 50.1 µM and 39.8 µM
-47.3%: viability change [6]

Cc1nc2sccn2c(=O)c1CCN1CCC(=C(c2ccc(F)cc2)c2ccc(F)cc2)CC1
inactive: Potency [1] | outcome [2] | Potency [6] | outcome [7] | outcome [8] | outcome [11] | outcome [12] | outcome [13] | outcome [9]
-8.03%: viability change [6]

CCOC(=O)C1=C(C)NC(C)=C(C(=O)OC)C1c1cccc(Cl)c1Cl (centres undefined)
-3.98%: viability change [6]
inactive: Potency [1] | outcome [2] | activation [5] 1.12% | Potency [6] | outcome [7] | outcome [8] | outcome [11] | outcome [12]

COC(=O)[C@@H](N)Cc1ccc(O)c(O)c1
-11.8%: viability change [6]
inactive: Potency [1] | outcome [2] | Potency [4] | activation [5] 1% | Potency [6] | outcome [7] | outcome [8] | outcome [11] | outcome [13] | outcome [9] | Potency [10] | Potency [14]

COc1cc2c(cc1OC)-c1cc(=Nc3c(C)cc(C)cc3C)n(C)c(=O)n1CC2
inactive: Potency [1] | outcome [2] | Potency [3] | activation [5] -6.75% | Potency [6] | outcome [7] | outcome [8] | outcome [11] | outcome [13] | outcome [9] | Potency [15] | Potency [14]
-6.02%: viability change [6]
active: Potency [4] 13 µM

CCNC(=O)N1CCN(CCCC(c2ccc(F)cc2)c2ccc(F)cc2)CC1
inactive: Potency [1] | outcome [2] | Potency [4] | activation [5] 6.5% | Potency [6] | outcome [7] | outcome [8] | outcome [11] | outcome [12] | outcome [13] | outcome [9] | Potency [10]
-3.28%: viability change [6]

COC(=O)C1=C(C)NC(C)=C(C(=O)OCCN(C)Cc2ccccc2)C1c1cccc([N+](=O)[O-])c1 (centres undefined)
inactive: Potency [1] | activation [5] -4.56% | outcome [8] | outcome [9]
active: Potency [16] 7.08 µM | Potency [4] 16.4 µM | Potency [14] 35.5 µM

CN(C)CCOC(=O)COc1ccc(Cl)cc1
9.38%: viability change [6]
inactive: Potency [1] | outcome [2] | Potency [3] | Potency [4] | activation [5] 0.188% | Potency [6] | outcome [8] | outcome [11] | outcome [12] | outcome [13] | outcome [9] | Potency [10] | Potency [14]

NCCCNCCSP(=O)(O)O
inactive: Potency [1] | outcome [2] | Potency [4] | activation [5] 0.812% | Potency [6] | outcome [7] | outcome [8] | outcome [11] | outcome [12] | outcome [13] | outcome [9] | Potency [10] | Potency [15] | Potency [14]
4.69%: viability change [6]

CCN(CC)CCNC(=O)c1cc(S(C)(=O)=O)ccc1OC
inactive: Potency [1] | outcome [2] | Potency [3] | Potency [4] | activation [5] 0.0625% | Potency [6] | outcome [8] | outcome [11] | outcome [12] | outcome [9] | Potency [10] | Potency [14]
10.1%: viability change [6]
